Test in all cases: DAPPL (digital affinity profiling via proximity ligation, sequencing); 10 mM Tris-HCl pH 7.5, 50 mM NaCl, 1 mM DTT, 4% glycerol, room temperature, 30 min; GST-TFs on glutathione beads, 16-mer random dsDNA library, 0.1% formaldehyde crosslink after washing; high values mean tight binding
Common to all, as to conditions: protein: recombinant; tags: N-terminal GST; dsDNA, one strand shown

One test concerns the target T1, FLI1 (Homo sapiens, UniProt Q01543 1-452).
T1 sequence: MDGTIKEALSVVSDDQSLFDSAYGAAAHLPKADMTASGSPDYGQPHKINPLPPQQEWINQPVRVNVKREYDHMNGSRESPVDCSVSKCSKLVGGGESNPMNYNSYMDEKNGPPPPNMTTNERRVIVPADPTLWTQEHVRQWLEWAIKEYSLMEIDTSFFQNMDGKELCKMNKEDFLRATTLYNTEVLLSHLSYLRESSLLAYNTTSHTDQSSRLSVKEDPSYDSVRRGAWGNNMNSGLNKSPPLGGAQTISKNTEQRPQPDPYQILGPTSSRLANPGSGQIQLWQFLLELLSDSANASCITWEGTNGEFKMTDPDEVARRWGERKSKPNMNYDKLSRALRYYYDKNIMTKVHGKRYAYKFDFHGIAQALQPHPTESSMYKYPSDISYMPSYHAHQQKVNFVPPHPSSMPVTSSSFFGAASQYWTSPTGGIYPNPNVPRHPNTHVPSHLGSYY
A digest of the protocol: (§1)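 A tag-only sample was pooled with DNA-barcoded human transcription factors that had been expressed in yeast as GST fusions and captured on glutathione beads. The pools were incubated for 30 min at room temperature with 200 nmole of a random double-stranded 16-mer DNA library in Tris/NaCl/DTT/glycerol buffer, then washed, crosslinked with 0.1% formaldehyde, proximity-ligated (BsaI/T4 ligase, 1 h, 37 °C), PCR-amplified and sequenced on an Illumina NextSeq500. Binding signal is each hexamer's read frequency for a factor divided by its frequency for the tag-only sample.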

The next test concerns the target T2, ELK1 (Homo sapiens, UniProt P19419 1-428).
T2 sequence: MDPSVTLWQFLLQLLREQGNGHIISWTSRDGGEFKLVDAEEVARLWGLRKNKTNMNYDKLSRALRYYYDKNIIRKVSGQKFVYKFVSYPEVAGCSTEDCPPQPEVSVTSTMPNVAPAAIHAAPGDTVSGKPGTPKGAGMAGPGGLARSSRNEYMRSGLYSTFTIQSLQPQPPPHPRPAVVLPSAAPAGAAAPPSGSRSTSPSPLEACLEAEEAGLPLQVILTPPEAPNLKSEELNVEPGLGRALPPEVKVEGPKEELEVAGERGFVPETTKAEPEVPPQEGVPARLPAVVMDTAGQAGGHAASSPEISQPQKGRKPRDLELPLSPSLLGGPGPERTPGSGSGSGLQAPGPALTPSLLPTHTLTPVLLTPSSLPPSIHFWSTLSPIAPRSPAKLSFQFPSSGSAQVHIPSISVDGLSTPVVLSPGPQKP
In outline: as §1

Another test deals with T3, GABPA (Homo sapiens, UniProt Q06546 1-454).
T3 sequence: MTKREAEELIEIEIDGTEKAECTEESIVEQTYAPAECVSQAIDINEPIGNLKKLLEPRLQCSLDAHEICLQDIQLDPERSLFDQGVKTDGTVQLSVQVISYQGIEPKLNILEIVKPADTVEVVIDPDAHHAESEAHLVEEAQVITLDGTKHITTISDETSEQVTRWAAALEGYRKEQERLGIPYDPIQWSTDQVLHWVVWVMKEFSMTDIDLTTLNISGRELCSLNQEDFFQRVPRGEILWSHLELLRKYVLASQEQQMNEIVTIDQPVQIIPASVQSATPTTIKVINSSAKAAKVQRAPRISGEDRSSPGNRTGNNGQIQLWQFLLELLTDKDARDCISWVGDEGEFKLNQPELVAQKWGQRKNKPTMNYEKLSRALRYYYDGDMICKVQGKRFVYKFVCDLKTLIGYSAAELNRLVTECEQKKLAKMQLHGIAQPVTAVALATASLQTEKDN
In outline: as §1

Another test deals with T4, ERG (Homo sapiens, UniProt P11308 1-479).
T4 sequence: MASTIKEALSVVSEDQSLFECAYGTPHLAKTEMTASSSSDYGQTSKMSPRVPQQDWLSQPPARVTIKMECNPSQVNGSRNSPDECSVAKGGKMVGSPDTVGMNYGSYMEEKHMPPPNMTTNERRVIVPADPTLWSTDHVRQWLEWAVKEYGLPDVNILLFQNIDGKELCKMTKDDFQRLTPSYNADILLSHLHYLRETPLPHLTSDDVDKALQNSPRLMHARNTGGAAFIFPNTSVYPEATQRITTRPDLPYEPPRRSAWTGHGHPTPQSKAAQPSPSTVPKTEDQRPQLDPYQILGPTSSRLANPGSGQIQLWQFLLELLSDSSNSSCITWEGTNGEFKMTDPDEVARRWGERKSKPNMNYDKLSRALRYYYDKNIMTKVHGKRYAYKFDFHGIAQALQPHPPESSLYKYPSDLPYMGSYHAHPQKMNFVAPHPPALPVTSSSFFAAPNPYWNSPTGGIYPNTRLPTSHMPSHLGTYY
A digest of the protocol: as §1

The target in another test is ELF1 (Homo sapiens, UniProt P32519 1-619). A digest of the protocol:
as §1

In the next test the target is T5, EHF (Homo sapiens, UniProt Q9NZC4 1-300).
T5 sequence: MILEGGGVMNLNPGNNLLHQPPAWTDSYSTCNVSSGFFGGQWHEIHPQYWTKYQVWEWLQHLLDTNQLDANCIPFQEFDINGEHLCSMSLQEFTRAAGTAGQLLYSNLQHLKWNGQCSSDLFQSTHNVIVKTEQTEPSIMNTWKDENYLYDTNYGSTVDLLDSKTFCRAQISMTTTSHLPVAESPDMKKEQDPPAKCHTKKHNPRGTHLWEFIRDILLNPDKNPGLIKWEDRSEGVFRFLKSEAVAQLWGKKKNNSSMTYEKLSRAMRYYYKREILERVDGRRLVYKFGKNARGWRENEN
A digest of the protocol: as §1

The target in a further test is SPI1 (Homo sapiens, UniProt P17947 1-270). In outline: as §1
The next test concerns the target SPIB (Homo sapiens, UniProt Q01892 1-262). A digest of the protocol:
as §1

The target of the next test is T6, ELK3 (Homo sapiens, UniProt P41970 1-407).
T6 sequence: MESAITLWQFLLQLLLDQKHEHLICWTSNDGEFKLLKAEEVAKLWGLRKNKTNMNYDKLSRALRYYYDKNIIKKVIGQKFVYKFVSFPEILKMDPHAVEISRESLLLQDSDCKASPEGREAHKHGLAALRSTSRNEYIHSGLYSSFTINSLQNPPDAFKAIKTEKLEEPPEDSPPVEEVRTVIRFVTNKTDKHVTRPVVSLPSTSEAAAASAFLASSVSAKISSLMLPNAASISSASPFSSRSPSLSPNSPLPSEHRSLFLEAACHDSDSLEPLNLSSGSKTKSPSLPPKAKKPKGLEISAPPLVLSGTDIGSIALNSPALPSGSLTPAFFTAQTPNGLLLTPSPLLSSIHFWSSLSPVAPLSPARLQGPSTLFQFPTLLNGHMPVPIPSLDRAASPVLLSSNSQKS
In outline:
as §1

The target in the next test is T7, FEV (Homo sapiens, UniProt Q99581 1-238).
T7 sequence: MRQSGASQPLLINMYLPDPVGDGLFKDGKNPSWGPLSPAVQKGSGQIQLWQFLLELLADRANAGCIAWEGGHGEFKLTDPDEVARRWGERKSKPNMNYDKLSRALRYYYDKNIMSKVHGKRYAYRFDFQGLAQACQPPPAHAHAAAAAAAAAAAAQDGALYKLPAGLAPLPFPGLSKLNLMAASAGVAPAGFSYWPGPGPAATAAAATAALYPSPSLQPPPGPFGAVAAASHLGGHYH
A digest of the protocol:
as §1

For a further test, the target named is ETV5 (Homo sapiens, UniProt P41161 1-510). In outline:
as §1

The next test has as its target T8, SPIC (Homo sapiens, UniProt Q8N5J4 1-248).
T8 sequence: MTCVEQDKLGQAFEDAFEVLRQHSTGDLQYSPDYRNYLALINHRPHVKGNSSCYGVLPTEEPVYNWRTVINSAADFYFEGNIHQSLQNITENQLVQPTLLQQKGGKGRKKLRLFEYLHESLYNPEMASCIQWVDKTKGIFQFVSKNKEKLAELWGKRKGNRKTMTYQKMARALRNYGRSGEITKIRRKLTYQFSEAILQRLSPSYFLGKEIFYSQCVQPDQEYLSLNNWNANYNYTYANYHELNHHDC
In outline: as §1

In a further test the target is ELF4 (Homo sapiens, UniProt Q99607 1-663). In outline: as §1
Sequence of ELF4 (Q99607 whole entry): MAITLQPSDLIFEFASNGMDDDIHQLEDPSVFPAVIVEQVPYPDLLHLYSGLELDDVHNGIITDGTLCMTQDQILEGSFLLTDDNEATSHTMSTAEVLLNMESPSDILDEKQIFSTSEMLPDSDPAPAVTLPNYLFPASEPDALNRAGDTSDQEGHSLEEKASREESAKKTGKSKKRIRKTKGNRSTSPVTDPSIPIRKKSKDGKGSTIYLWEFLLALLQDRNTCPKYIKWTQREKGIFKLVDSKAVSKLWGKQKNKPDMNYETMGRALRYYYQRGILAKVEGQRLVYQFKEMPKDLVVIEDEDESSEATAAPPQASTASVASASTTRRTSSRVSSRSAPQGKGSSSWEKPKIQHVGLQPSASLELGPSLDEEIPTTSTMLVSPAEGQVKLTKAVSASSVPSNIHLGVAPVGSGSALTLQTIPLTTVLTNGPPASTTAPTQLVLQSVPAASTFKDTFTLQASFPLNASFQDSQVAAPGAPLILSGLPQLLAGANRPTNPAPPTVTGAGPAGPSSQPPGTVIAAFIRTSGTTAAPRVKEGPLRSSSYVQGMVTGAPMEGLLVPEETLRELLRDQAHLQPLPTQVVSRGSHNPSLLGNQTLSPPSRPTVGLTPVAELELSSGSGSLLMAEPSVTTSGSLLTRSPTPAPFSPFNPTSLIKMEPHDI
In another test the target is T9, ELK4 (Homo sapiens, UniProt P28324-2 1-405).
T9 sequence: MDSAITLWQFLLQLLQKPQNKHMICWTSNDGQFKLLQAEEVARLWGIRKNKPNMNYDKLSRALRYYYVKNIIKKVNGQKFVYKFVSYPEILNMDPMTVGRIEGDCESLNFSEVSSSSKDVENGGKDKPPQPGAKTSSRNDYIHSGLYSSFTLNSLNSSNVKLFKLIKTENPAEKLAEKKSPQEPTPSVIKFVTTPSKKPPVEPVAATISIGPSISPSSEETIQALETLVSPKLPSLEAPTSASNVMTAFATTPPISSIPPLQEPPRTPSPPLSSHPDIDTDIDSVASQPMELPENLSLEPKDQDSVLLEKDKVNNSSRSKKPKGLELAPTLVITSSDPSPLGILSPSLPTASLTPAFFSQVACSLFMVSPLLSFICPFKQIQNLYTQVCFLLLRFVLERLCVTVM
A digest of the protocol:
as §1

A further test has as its target T10, ETV2 (Homo sapiens, UniProt O00321 1-342).
T10 sequence: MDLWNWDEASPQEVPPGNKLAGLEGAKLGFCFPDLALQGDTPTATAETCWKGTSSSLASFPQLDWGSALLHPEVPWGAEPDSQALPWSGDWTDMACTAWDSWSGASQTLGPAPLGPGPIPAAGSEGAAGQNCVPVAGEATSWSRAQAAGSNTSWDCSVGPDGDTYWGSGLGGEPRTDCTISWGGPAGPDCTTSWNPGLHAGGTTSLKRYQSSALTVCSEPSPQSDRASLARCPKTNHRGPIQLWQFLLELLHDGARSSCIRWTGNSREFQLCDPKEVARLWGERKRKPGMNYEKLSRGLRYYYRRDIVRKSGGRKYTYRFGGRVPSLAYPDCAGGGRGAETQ
In outline: as §1

The next test concerns the target T11, ELF3 (Homo sapiens, UniProt P78545 1-371).
T11 sequence: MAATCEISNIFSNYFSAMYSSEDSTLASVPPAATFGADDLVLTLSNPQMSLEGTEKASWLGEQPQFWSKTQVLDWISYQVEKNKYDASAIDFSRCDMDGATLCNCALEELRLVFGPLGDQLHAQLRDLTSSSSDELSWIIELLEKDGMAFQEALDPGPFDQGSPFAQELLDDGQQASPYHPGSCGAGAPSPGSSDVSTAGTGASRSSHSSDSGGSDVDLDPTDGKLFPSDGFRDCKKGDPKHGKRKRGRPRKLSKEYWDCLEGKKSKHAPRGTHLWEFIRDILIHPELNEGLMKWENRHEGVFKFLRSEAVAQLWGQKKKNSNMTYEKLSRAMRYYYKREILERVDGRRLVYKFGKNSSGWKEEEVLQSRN
In outline: as §1

Another test addresses ETV1 (Homo sapiens, UniProt P50549 1-477). In outline: as §1

Sequence of ETV1 (P50549 whole entry): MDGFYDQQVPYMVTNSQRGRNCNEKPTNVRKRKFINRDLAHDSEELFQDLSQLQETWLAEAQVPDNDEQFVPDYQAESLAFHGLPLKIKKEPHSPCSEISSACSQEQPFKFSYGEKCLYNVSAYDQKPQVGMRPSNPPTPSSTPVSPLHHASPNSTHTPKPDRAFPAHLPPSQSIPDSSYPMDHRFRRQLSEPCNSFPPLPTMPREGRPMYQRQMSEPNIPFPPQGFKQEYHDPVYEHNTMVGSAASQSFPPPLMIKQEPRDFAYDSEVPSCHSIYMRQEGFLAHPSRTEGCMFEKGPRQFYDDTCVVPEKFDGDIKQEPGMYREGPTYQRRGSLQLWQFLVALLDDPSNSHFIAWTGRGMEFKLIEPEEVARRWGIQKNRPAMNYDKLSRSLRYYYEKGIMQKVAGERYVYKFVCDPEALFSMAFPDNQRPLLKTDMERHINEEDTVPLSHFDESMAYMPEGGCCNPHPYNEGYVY
Sequence of SPIB (Q01892 whole entry): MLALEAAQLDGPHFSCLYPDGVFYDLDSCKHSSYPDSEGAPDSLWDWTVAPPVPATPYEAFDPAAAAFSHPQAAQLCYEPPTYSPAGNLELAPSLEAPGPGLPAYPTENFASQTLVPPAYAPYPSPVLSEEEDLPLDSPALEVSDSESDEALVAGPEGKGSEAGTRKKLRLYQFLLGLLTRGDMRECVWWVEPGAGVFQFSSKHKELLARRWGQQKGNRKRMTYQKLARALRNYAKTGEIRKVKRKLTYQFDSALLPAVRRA
Sequence of ETV5 (P41161 whole entry): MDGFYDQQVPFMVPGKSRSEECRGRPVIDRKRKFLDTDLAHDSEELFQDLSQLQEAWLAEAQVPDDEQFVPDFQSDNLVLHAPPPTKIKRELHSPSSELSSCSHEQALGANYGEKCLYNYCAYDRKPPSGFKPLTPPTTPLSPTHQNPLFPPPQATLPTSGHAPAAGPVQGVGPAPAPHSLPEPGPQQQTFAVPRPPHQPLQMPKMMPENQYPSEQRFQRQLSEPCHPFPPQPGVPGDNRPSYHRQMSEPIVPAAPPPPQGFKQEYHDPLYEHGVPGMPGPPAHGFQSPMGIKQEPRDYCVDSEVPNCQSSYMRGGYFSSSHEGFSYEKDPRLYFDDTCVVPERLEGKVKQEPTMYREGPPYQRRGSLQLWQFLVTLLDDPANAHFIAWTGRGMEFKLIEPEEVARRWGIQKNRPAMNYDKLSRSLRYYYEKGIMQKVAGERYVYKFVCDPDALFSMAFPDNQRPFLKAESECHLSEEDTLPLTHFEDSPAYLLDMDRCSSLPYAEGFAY
Sequence of ELF1 (P32519 whole entry): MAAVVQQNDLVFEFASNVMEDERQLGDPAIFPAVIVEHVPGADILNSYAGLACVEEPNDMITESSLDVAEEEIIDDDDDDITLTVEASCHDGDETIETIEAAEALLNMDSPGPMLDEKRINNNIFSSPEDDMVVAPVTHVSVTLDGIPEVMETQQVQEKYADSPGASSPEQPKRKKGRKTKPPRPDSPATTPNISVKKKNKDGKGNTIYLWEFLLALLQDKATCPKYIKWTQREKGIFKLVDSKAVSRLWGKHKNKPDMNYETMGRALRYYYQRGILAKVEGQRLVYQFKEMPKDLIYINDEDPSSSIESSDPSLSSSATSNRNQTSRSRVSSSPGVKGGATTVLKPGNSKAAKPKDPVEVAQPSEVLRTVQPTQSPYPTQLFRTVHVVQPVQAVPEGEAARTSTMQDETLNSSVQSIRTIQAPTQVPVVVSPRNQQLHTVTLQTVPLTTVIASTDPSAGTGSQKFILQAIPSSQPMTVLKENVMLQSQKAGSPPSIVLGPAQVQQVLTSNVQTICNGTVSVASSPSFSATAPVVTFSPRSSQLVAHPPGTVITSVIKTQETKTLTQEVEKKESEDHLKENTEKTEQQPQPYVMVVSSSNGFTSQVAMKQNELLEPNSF

Take CTGCAC: the binding signal in the test with FLI1 was 1.2 fold enrichment (6-mer frequency, TF over GST control); in the test with ELK1, 1.29 fold enrichment (6-mer frequency, TF over GST control); with GABPA it was 1.12 fold enrichment (6-mer frequency, TF over GST control); in the test with ERG, 1.13 fold enrichment (6-mer frequency, TF over GST control); with ELF1, 1.21 fold enrichment (6-mer frequency, TF over GST control); with EHF, 1.3 fold enrichment (6-mer frequency, TF over GST control). Besides, the binding signal with SPI1 is 1.19 fold enrichment (6-mer frequency, TF over GST control); with SPIB, 1.15 fold enrichment (6-mer frequency, TF over GST control); with ELK3 it was 1.12 fold enrichment (6-mer frequency, TF over GST control); with FEV, 1.22 fold enrichment (6-mer frequency, TF over GST control); with ETV5, 1.17 fold enrichment (6-mer frequency, TF over GST control); with SPIC, 1.32 fold enrichment (6-mer frequency, TF over GST control). The binding signal in the test with ELF4 was 1.2 fold enrichment (6-mer frequency, TF over GST control); with ELK4 it was 1.29 fold enrichment (6-mer frequency, TF over GST control); in the test with ETV2, 1.24 fold enrichment (6-mer frequency, TF over GST control); with ELF3, 1.31 fold enrichment (6-mer frequency, TF over GST control); with ETV1, 1.13 fold enrichment (6-mer frequency, TF over GST control).

In the case of AAGTGT, the binding signal was 1.18 fold enrichment (6-mer frequency, TF over GST control) with FLI1; 1.29 fold enrichment (6-mer frequency, TF over GST control) in the test with ELK1; 1.32 fold enrichment (6-mer frequency, TF over GST control) in the test with GABPA; 1.44 fold enrichment (6-mer frequency, TF over GST control) with ERG; 1.24 fold enrichment (6-mer frequency, TF over GST control) with ELF1; 1.24 fold enrichment (6-mer frequency, TF over GST control) in the test with EHF. In addition, the binding signal is 1.6 fold enrichment (6-mer frequency, TF over GST control) with SPI1; 1.38 fold enrichment (6-mer frequency, TF over GST control) in the test with SPIB; 1.37 fold enrichment (6-mer frequency, TF over GST control) in the test with ELK3; 1.28 fold enrichment (6-mer frequency, TF over GST control) with FEV; 1.33 fold enrichment (6-mer frequency, TF over GST control) with ETV5; 1.6 fold enrichment (6-mer frequency, TF over GST control) in the test with SPIC. In addition, the binding signal was 1.3 fold enrichment (6-mer frequency, TF over GST control) in the test with ELF4; 1.21 fold enrichment (6-mer frequency, TF over GST control) with ELK4; 1.37 fold enrichment (6-mer frequency, TF over GST control) with ETV2; 1.43 fold enrichment (6-mer frequency, TF over GST control) with ELF3; 1.39 fold enrichment (6-mer frequency, TF over GST control) with ETV1.

Values taken from paper PMC7862700, “An all-to-all approach to the identification of sequence-specific readers for epigenetic DNA modifications on cytosine”.
